# This is a sample that favours compounds with a hit; in the whole collection about 3.5% have one here.
# mHTT-CaM PPI inh: disrupts binding of mutant huntingtin to calmodulin; P42858; AlphaScreen His-mHTT/GST-CaM binding, luminescence; inhibition, % at 15 µM; actives 3.6% (n = 190,000); AID 1671202;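 note: 0% = both proteins with DMSO and 100% = one protein alone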
# Pf apPOL block: Pf-apPOL DNA polymerase inhibition; inhibition, % at 10 µM; Recombinant Pf-apPOL, molecular beacon fluorescence, 1.5 h; AID 1794808; actives 0.25% (n = 210,000)
# The depositor's hits bear a star; . = not tested or not shown; ! = not active in a repeat. Cut-off read from the data, not from the text of the source: active = inhibition above about 50%; inactive = the rest.
SMILES,mHTT-CaM PPI inh,Pf apPOL block
COC(=O)Cc1ccc(C(=O)CCCCCCCCCl)s1,-76.2,.
O=C(C=Cc1ccc2c(c1)OCCCO2)c1cc([N+](=O)[O-])ccc1O,26.2,0.4
O=C(CCCn1cccc1)Nc1ccc2c(c1)OCCO2,7.1,77.7*
CCOc1c(O)ccc(C2Oc3ccccc3C3CC(c4cccs4)=NN32)c1[N+](=O)[O-] (stereo not given),54.0*,-7.1
Cc1ccc2nc(-c3ccc(C)o3)c(NC(=O)C3CCCCC3)n2c1,55.7*,2.6
CN(C)Cc1cc(Cl)ccc1O,-3.1,2.5
COc1ccc(Cl)cc1NC(=O)C1CC(=O)N(CCc2c[nH]c3ccc(C)cc23)C1 (stereo not given),75.1*,-0.1
Cc1cc(C)c(S(=O)(=O)N=C2C=CC(=O)C=C2)cc1C,30.0,5.9
O=S(=O)(Nc1cccc2cccnc12)c1cc(Cl)c(Cl)cc1Cl,.,-74.6
O=C(COc1ccccc1)N1CCC(COc2ccc(C(=O)N3CCCC3)cc2)CC1,3.9,-4.7
COCOCCn1cc(CN2CCS(=O)(=O)N(Cc3ccc(-c4ccc(Cl)c(Cl)c4)cc3)C(C(C)C)C2=O)nn1 (stereo not given),99.9*,-10.8
O=c1c([N+](=O)[O-])c(Cl)c2ccccc2n1-c1ccccc1,100.0*,-1.5
O=C(Oc1ccccc1)c1csc(-c2cccnc2)n1,.,-4.2
CCc1ccc(C2CC(c3cc(OC)c(OC)c(OC)c3)n3ncnc3N2)cc1 (stereo not given),22.0,-16.3
C1=CC2c3cccc4c3N(CC2C1)CC1CC=CC41 (stereo not given),39.8,.
COc1ccc(S(=O)(=O)N2CCCC(C)(C(=O)NCc3ccccc3C)C2)cc1 (stereo not given),-0.3,-0.9
CC1=NN(c2ccccc2)C(=O)/C1=C/c1cccc(Oc2ccccc2)c1,52.0*,3.3
CN(CCNC(=O)CC1CCN(C(=O)C2CCCCC2)CC1)Cc1ccccc1,-2.9,-6.0
COc1cccc(Oc2coc3cc(OC(=O)C(C)C)ccc3c2=O)c1,31.2,-6.0
Cc1ccc(CN2C(=O)NC3(CCN(C(=O)Cc4ccc(Cl)cc4)CC3)C2=O)cc1,1.2,-14.7
COc1ccccc1C=C1Oc2cc(OC(C)=O)ccc2C1=O,6.7,-4.8
O=C(C=NNc1ccccc1)Nc1ccccc1C(=O)O,.,88.5*
Fc1ccc(C2Nc3ccc(Br)cc3C3C=CCC32)cc1 (stereo not given),15.0,-0.8
COc1ccc(N2C(=O)CSC23CCCCC3)cc1,-4.0,-9.3
O=C(Nc1ncn[nH]1)c1ccccc1O,99.4*!,-11.0
SMILES,mHTT-CaM PPI inh,Pf apPOL block
Oc1cccc(Nc2nc(-c3ccccc3)cs2)c1,33.0,-1.7
COc1ccccc1NC(=O)CN1CCC2(CC1)N=C(c1cccc(C)c1)C(=O)N2,50.3*,4.4
CCC(CO)N=Cc1c(O)n(-c2c(Cl)cccc2Cl)c2ccccc12 (stereo not given),83.0*,-1.3
CC1Cc2ccccc2N1Cc1cc(=O)c(OCC(=O)Nc2ccc([N+](=O)[O-])cc2)co1 (stereo not given),11.3,-5.4
CN(CCc1ccccc1)c1cc2c(c3c1ccn3C)C1CCC2C1 (stereo not given),74.7*,-3.9
CC(=O)n1c(C=Nc2ccc(Cl)cc2)c(O)c2ccccc21,-2.0,-0.8
COc1ccccc1NC(=O)c1c(NCc2ccc(OC)c(OC)c2)sc2c1CCC2,27.0,-14.7
COc1ccc(Cl)cc1S(=O)(=O)N1CCc2nc3cc[nH]n3c(=O)c2C1,-3.4,-2.1
Cc1nc(-c2cccnc2)nc2c1CCC(=O)N2CCN(C)C,1.4,-6.0
CN(C)c1ccc(-c2nc(-c3ccc(=O)n(C)c3)no2)cc1,9.4,5.1
CCC(C(=O)Nc1sc2c(c1C(N)=O)CCCC2)c1ccccc1 (stereo not given),2.9,-1.9
COc1ccccc1C1=NN(C(=O)CN2CCOCC2)C(c2ccc(C)cc2)C1 (stereo not given),38.3,-2.2
O=[N+]([O-])c1c(N2CCOCC2)c([N+](=O)[O-])c(N2CCOCC2)c([N+](=O)[O-])c1N1CCOCC1,1.0,-6.1
CCc1cc(C2CCCN2C(=O)Nc2ccc(OC)cc2OC)on1 (stereo not given),-2.9,5.4
O=C(NCc1ccccc1)c1cccs1,-11.9,-13.8
Cc1nn(CC(O)COC(c2ccccc2)c2ccccc2)c(C)c1Br (stereo not given),99.0*,-1.4
O=C(CCc1ccccc1)N1CCC(N2CCC(C(=O)N3CCOCC3)CC2)CC1,-3.8,0.4
Cc1ccccc1N1CCN(C(=O)c2cn3c(n2)CCCC3)CC1,30.1,-2.7
COc1cc(-c2nc3ncccn3c2Nc2ccc(C)cc2)ccc1O,9.0,2.2
O=C(/C=C/c1ccco1)Nc1c2c(nn1-c1ccc([N+](=O)[O-])cc1)CSC2,98.0*,-3.6
CCOc1ccccc1CNC(=O)C1=C(C)C(=O)OC12CCCCCC2,0.8,-0.8
CC(Oc1ccc(Cl)cc1Cl)C(=O)Nc1ncccn1 (stereo not given),-5.0,-1.5
Oc1ccc(Oc2ncc(Cl)cc2Cl)cc1,-3.0,.
Cc1cc(-c2nnc(NC(=O)CCc3c(C)noc3C)o2)c(C)o1,8.3,10.3
CC(C)NC(=O)c1ccc(-c2nc3cccnc3n(C3CCCC3)c2=O)cc1,-1.1,3.8
SMILES,mHTT-CaM PPI inh,Pf apPOL block
CCOc1ccccc1CNC(=O)C1CCCN(c2nnc3ccccn23)C1 (stereo not given),5.1,-6.6
Cc1ccc(C2C3=C(Nc4ncnn42)c2ccccc2OC3c2ccc(F)cc2)cc1 (stereo not given),51.0*,-5.0
CCOc1ccc(NC2=CC(=NS(=O)(=O)c3ccccc3)c3ccccc3C2=O)cc1,66.0*,-5.1
COc1ccc(Oc2coc3c(CN4CCCCCC4)c(O)ccc3c2=O)cc1,97.0*,-3.4
O=C(c1cccc(F)c1)N1CCC(n2nc(-c3ccsc3)ccc2=O)CC1,95.3*,-0.8
CC(C)NC(=O)c1ccn2c(-c3ccc(Cl)cc3)nnc2c1,4.0,-6.8
COc1cccc(CNC(=O)c2c[nH]n3c(=O)c(Cl)c(C)nc23)c1,52.0*,-6.8
CN(C)C=C1Cc2ccccc2C1=O,.,-10.9
CC(=O)N1CCC2(CC1)N=C(c1ccc3c(c1)OCO3)CC(c1ccccc1O)N2 (stereo not given),17.8,7.7
CC(C)c1nnc(C2CCN(C(=O)c3cnc4ccccc4n3)CC2)o1,100.1*,-7.1
CCOc1ccc(OCCCNC(C)(C)C)cc1,-0.5,-8.2
CC(C)(C)N=C1Nc2ccccc2NC12CCCN(C(=O)c1cccc(F)c1)C2 (stereo not given),14.5,4.3
CC(C)c1ccc(C2C3=C(CCCC3=O)NC3=C2C(=O)c2ccccc23)cc1 (stereo not given),75.0*,-3.9
COc1ccccc1C(=O)Nc1c2c(nn1-c1ccccc1C)CSC2,7.0,6.6
CCN1CCN(C(=O)c2ccc(OC)c([N+](=O)[O-])c2)CC1,-2.1,-20.6
CCn1cnnc1C1CCN(C(=O)C2(c3ccc(OC)cc3)CC2)CC1,0.7,-3.7
O=C(O)c1ccc(CN2CCOCC2)cc1,-1.7,-2.8
O=C(CN1CCC2(CC1)N=C(c1ccc(F)cc1)C(=O)N2)Nc1ccccc1,-5.0,-4.7
Cc1ccc(/C=C2\SC(=O)N(CNc3ccc(Cl)cc3)C2=O)o1,6.0,-11.1
Cc1ccc(S(=O)(=O)Nc2cccc3cccnc23)cc1,37.9,-44.7
COc1ccc(C2CC(c3ccc(Cl)cc3Cl)Nc3nc(N)nn32)cc1 (stereo not given),42.1,-3.7
